Measured values taken from PubChem BioAssay (EPA / NIEHS).
Activity calls are given as the source filed them. Rule for the calls: active = hit-call score of the fitted dose curve at least 0.9, where 1 is the maximum; inactive = score below 0.9.

Test: CCTE_Padilla_ZF_Score.General: CCTE's 144 Hour Post-fertilization zebrafish Assay Score for General Malformation, Padilla Lab (AID 2284411)
Procedure: CCTE_Padilla_ZF_Phenotype_Score is a whole embryo, multiplexed assay using zebrafish ova exposed for 144 hours post fertilization on a 96-well plate.CCTE_Padilla_ZF_Score.General is one of one assay component(s) measured or calculated from the CCTE_Padilla_ZF_Phenotype_Score assay. It is designed to make measurements of zebrafish development as detected with brightfield microscopy of developing zebrafish embryos.Data from the assay component CCTE_Padilla_ZF_Score.General was analyzed into 1 assay endpoints. This assay endpoint, CCTE_Padilla_ZF_Score.General, was analyzed in the positive analysis fitting direction relative to DMSO as the negative control and baseline of activity. Using a type of viability reporter, gain-of-signal activity can be used to understand changes in developmentals as they relate to the whole embryo. To generalize the intended target to other relatable targets, this assay endpoint is annotated to the zebrafish development intended target family, where the subfamily is embryonic morphogenesis.
Zebrafish husbandry: Wild type adult zebrafish (Danio rerio; undefined outbred stock obtained from Aquatic Research Organisms, Hampton, NH, 03842) were housed in an AAALAC-approved animal facility at 28C with a 14:10 h light: dark cycle (lights on at 08:30 h). Adult fish (2-3 females per male; density = 15-20 adults per tank) were kept in one of several 9-liter (L) flow-through colony tanks (Aquaneering Inc., San Diego, CA). All adults in a colony tank were placed in a 2 L (static) breeding tank (Aquatic Habitats, Apopka, FL) one hour prior to light onset. Typically, adults from two to three colony tanks were mated on the same day. Two hours after light onset the adults were returned to the colony tank. All embryos were gathered from each breeder tank, pooled, and placed in a 28C water bath for 2 h, followed by two washes with 0.06% bleach (v/v) in 10% Hanks' Balanced Salt Solution (13.7 mM NaCl 0.54 mM KCl, 25 uM Na2HPO4, 130 uM CaCl2 100 um MgSO4 and 420 um NaHCO3,), hereafter referred to as Hanks' solution, for 5 min in order to remove any residual bacteria or fungi. Immediately following washing, the embryos were examined, and healthy embryos were separated from dead or unfertilized eggs and moved into fresh Hanks'. Chemical exposures: Zebrafish embryos were exposed in 96-well plates. Between 6- and 8-hours post fertilization (hpf), healthy embryos (with chorions) were transferred, one embryo per well, into 96 well (0.5 mL) microtiter plates (Cell Culture-Treated, Flat-Bottom Microplate 96 well [Corning Costar, Kennebunk, ME; Cat 09-761-145]) filled with 200 uL of Hanks' solution. A random number generator was used to assign the order in which the rows of embryos were plated in 96 well plates each week. After plating, the embryos were dosed with 0.8 uL of the chemical dosing solution then immediately sealed with AlumaSeal II (Excel Scientific Inc, Victorville, CA) to prevent volatilization of the chemicals, and then placed in a leakproof secondary container. These containers were placed in an incubator maintained on a 14:10 h light: dark cycle at 26C for rearing. On 5 dpf, live larvae were gently moved out of the plate with test chemicals and into a new 96 well mesh plate (Millipore Corp., Bedford, MA) with just the Hanks' solution. Once within the mesh well plate, the animals were rinsed with 400 uL of fresh Hanks' three times, and then the plates were covered with a non-adhesive material (Microseal A, BioRad, Hercules, CA), plate lid added, and then plate sides wrapped in Parafilm (PM992, Bermis Company, Neenah, WI), and returned to the incubator. […]

SMILES | AC50 | outcome
CC(C)(C)c1ccccc1OP(=O)(Oc1ccccc1)Oc1ccccc1 | 8.75 µM (active) | –
OCC(F)(F)OC(F)(F)C(F)(F)OC(F)(F)C(F)(F)OC(F)(F)F | 16.2 µM (active) | –
NC(=O)C(F)(F)C(F)(F)F | – | inactive
CC(C)Nc1ccc(Nc2ccccc2)cc1 | 2.6 µM (active) | –
C=CC(=O)OCC(F)(F)C(F)F | 7.91 µM (active) | –
O=C(O)C(F)(F)C(F)(F)C(=O)O | – | inactive
Cc1c([N+](=O)[O-])cc2c(c1[N+](=O)[O-])C(C)(C)CC2(C)C | 2.8 µM (active) | –
O=C(O)C(F)(F)OC(F)(F)C(F)(F)OC(F)(F)F | – | inactive
CC(O)C(F)(F)C(F)(F)F (stereo unspecified) | – | inactive
c1ccc2c(c1)sc1ccccc12 | – | inactive
OCC(F)(F)OC(F)(F)C(F)(F)OC(F)(F)C(F)(F)OC(F)(F)CO | – | inactive
O=C(O)C(F)(OC(F)(F)C(F)(F)C(F)(F)F)C(F)(F)F (stereo unspecified) | – | inactive
O=C(O)C(F)(F)OC(F)(F)C(F)(F)OC(F)(F)C(=O)O | – | inactive
O=S1(=O)OCC2C(CO1)C1(Cl)C(Cl)=C(Cl)C2(Cl)C1(Cl)Cl (stereo unspecified) | 0.165 µM (active) | –
COC(=O)C(F)(F)C(F)(F)OC(F)(C(F)(F)F)C(F)(F)OC(F)=C(F)F (stereo unspecified) | – | inactive
Nc1ccc([N+](=O)[O-])cc1Cl | – | inactive
OCC(F)(F)OC(F)(F)C(F)(F)OC(F)(F)CO | – | inactive
O=C(O)C=CC(F)(C(F)(F)F)C(F)(F)F | – | inactive
N#Cc1c(-c2ccc(Cl)cc2)[nH]c(C(F)(F)F)c1Br | – | inactive
CCOP(=S)(OCC)SCSc1ccc(Cl)cc1 | 8.15 µM (active) | –
O=c1ssc(Cl)c1Cl | – | inactive
CCCCC(CC)COP(=O)(Oc1ccccc1)Oc1ccccc1 (stereo unspecified) | 3.23 µM (active) | –
FC(F)(F)C(F)(C(F)(F)F)C(F)(F)C(F)(F)CC1CO1 (stereo unspecified) | – | inactive
O=S(=O)(F)C(F)(F)C(F)(F)C(F)(F)C(F)(F)C(F)(F)C(F)(F)C(F)(F)C(F)(F)F | – | inactive
CCOP(=S)(OCC)SCS(=O)(=O)CC | 65.2 µM (active) | –
O=P(OCC(Br)CBr)(OCC(Br)CBr)OCC(Br)CBr (stereo unspecified) | 2.01 µM (active) | –
